# Abeta rescue – A-beta toxicity reversal in yeast; Potency, µM (highest dose often 46.1 µM), actives largely listed as activators; 0.063% of 410,000 active; yeast expressing A-beta42, growth rescue, OD600, 48 h; response scale: 0% DMSO, 100% iron-clioquinol control; further: nearly all actives have a fitted effect of over 55% in size
#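 Growth rescue measured by 600 nm absorbance after 48 h yeast culture at 30 C with compound. Values normalized between DMSO and an equimolar ferric chloride plus clioquinol control.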
# ERG-DNA inh – inhibitors of human ERG Ets domain-DNA interaction. P11308. fluorescence polarization, His-ERG Ets domain / labelled DNA. Potency, µM (top dose mostly 76.9 µM), for the others: top-dose FP activity, negative = inhibition, most hits filed as inhibitors. 0.028% of 370,000 active. AID 624246; active means well fitted inhibition curve with a large enough effect in the polarisation, with a control signal flat; inconclusive means small, poorly fitted or top-dose-only effect, or effect the other way, or a change in a side signal; inactive means no such curve, though single readings can be large or run the other way; the % refers to the polarisation;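 further: polarization taken with two DNA probes labelled with fluorescein and Texas red; % of control where 0% means no effect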
# Target sequence (P11308 whole entry, looked up, the tested form may be a part): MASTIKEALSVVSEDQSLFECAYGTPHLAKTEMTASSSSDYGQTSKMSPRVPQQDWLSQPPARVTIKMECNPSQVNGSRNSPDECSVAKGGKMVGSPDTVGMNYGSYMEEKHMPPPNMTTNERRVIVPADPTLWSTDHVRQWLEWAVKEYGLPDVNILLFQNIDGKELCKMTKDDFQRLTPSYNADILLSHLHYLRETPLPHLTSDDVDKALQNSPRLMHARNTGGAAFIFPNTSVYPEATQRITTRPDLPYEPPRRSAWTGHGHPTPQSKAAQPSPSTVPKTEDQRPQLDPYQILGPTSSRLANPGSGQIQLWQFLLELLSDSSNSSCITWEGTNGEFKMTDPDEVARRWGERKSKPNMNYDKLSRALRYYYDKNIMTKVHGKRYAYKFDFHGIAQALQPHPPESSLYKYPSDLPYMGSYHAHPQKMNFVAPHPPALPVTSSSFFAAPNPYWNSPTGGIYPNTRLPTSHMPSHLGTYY
#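 His-tagged ERG Ets domain (1 uM in the protein solution; 300mM KCl, 50mM Tris-HCl, 1mM EDTA, 1mM DTT, pH 7.5) received compound, then a probe mix of 5 nM fluorescein-DNA and 100nM Texas-615-DNA. Fluorescence polarization was read for both dyes.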
# Mito fusion yeast – inhibitors of mitochondrial division or activators of mitochondrial fusion. S. cerevisiae fusion-defective mutant growth rescue, CellTiterGlo 48 h. Potency, µM (titrated, usually from 46.1 µM), inactives show at the highest dose growth rescue (activation), most hits filed as activators. 0.23% of 320,000 active. AID 485298; further: % of control where 0% means no effect; nearly all actives have a fitted effect of over 45% in size
#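 Growth-rescue viability read-out: after 48 h at the non-permissive 37C in glycerol/ethanol YPEG, yeast mitochondrial fusion mutants are measured by CellTiterGlo luminescence; compounds (23 nl pinned per well) restoring growth score as division inhibitors or fusion activators.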
# aSyn rescue – inhibitors of alpha-synuclein toxicity in yeast; AID 652106; Yeast expressing alpha-synuclein, growth rescue, BacTiter-Glo, 24 h; 0.14% of 370,000 active; Potency, µM (doses to about 46.1 µM), for the others: top-dose growth rescue (activation), most hits filed as activators; further: % of control where 0% means no effect; nearly all actives have a fitted effect of over 65% in size
#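 Readout is rescue of growth in alpha-synuclein-expressing yeast, so inhibitors of toxicity appear as activators. Growth after 24 hr at 30 deg C in galactose medium is quantified by luminescence.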
# FUS suppressor – FUS proteinopathy suppression in yeast. Potency, µM (doses to about 76.6 µM), actives largely listed as activators. S. cerevisiae FUS-expressing, growth rescue, OD600, 24 h. 0.24% of 390,000 active;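 further: plate controls were DMSO vehicle for no effect and reference control for full effect; nearly all actives have a fitted effect of over 55% in size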
#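 Read-out: OD at 600 nm after 24hr at 30C, reporting rescue of FUS-induced yeast toxicity. Cells at OD 0.005 in galactose (2%) minimal medium; compounds tested in a dilution series; CP55940 titration from 92uM final as control.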
# TDP43 rescue – rescues yeast growth from TDP-43 toxicity; Potency, µM (series often up to 46.1 µM), without a hit: at the highest dose growth rescue (activation), most hits filed as activators; TDP-43 expressing yeast growth rescue, BacTiter-Glo, 24 h; 1.8% of 410,000 active; further: % of control where 0% means no effect; nearly all actives have a fitted effect of over 50% in size
#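 In this qHTS, compounds that restore growth of yeast expressing TDP-43 appear as activators. Cells (OD600=0.02, galactose medium, raffinose-pregrown) are incubated with compound 24 hr at 30 deg C and growth is quantified by BacTiter-Glo.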
# Starred values were filed as active, the others as inactive; i = inactive; ? = inconclusive; . = not tested or not shown; ! = not confirmed by another sample. This is a sample that favours compounds with a hit; in the whole collection about 2.2% have one here. Unless noted, the call rests on the fitted dose curve; in most records, active means well fitted curve in the direction sought with a large enough effect; inconclusive means small, poorly fitted or top-dose-only effect, or another doubt; inactive means no such curve, though single readings can be large; an effect the other way counts as inactive or inconclusive. Potency means the concentration at half of the fitted maximal effect.
SMILES,Abeta rescue,ERG-DNA inh,Mito fusion yeast,aSyn rescue,FUS suppressor,TDP43 rescue
Cc1ccc(S(=O)(=O)N2CCN(C(=O)COC(=O)c3ccccc3Cl)CC2)c(C)c1,i,6.4%,-0.2%,23.7%,i,25.1µM*
COc1ccc(-c2ccc(C(=O)NCC3CC3)c3occc23)c(C)c1,i,.,.,-8.2%,i,22.4µM*
O=C(CCc1ccccc1)N[C@H]1[C@H](O)CCC[C@]12C(=O)N(Cc1ccccc1)c1ccccc12,.,.,.,.,i,.
O=C(CSc1nc2cc(Cl)ccc2s1)NCC1CCCO1 (centres undefined),i,10.0%,.,8.0%,i,20µM*
O=C(NC1CCCCN(Cc2cccc(Cl)c2)C1=O)c1cccs1 (centres undefined),.,.,.,.,i,.
Cc1nc(-c2cccc(NC(=O)c3ccc(Br)o3)c2)cs1,i,3.8%,4.7%,-9.1%,i,11.2µM*
CCCS(=O)(=O)NC(=O)C1(C)CCN(C(=O)Cc2ccc3ccccc3c2)C1 (centres undefined),i,.,.,-9.1%,i,-13.9%
Cc1cc(F)ccc1S(=O)(=O)Nc1ccccc1C(=O)N1CCCC1,i,-5.0%,1.9%,4.47µM*,i,15.5%
CCOC(=O)C1=C(Cc2ccc(OC)cc2)C(=O)c2ccccc2C1=O,i,5.1%,3.6%,20.1%,i,12.6µM*
CCOc1cc2c(c3c1C(c1ccccc1)N(S(=O)(=O)c1ccc(C)cc1)C3)C(=O)C=CC2=O (centres undefined),i,.,.,-2.9%,i,12.6µM*
C/C(=C\C(=S)Nc1ccccc1)Nc1cccc2ccccc12,i,16.3%,9.1%,-0.2%,.,11.2µM*
S=C(NCc1ccccc1)Nc1ccc2ccccc2c1,?,7.4%,-9.3%,1.9%,i,?
Cc1cccc(N2CCN(C(=O)C3(S(=O)(=O)c4ccc(Cl)cc4)CC3)CC2)c1C,i,-6.0%,-13.6%,-0.2%,?,35.5µM*
COc1ccc(C(=O)NCCSCc2cccc(Cl)c2)cc1OC,i,14.5%,-1.0%,7.3%,i,20µM*
COc1ccc(Cc2c(-c3cccc(Cl)c3)nc3ccc(Cl)cn23)c(C)c1,i,.,.,7.9%,i,35.5µM*
COc1ccc(-c2csc(C(C)(O)c3ccccc3)n2)cc1 (centres undefined),i,.,.,0.8%,i,26.9%
O=C(NCc1cccc(Cl)c1)c1ccc(-c2cccnc2)c2ccoc12,i,.,.,3.1%,i,35.5µM*
Cc1cccc(C)c1OCCn1c(C2CC(=O)N(Cc3ccc(F)cc3)C2)nc2ccccc21 (centres undefined),i,-2.4%,.,.,?,0.0%
O=C(NCc1ccc(F)cc1)c1cc2cccc3c2n1CCS3,i,4.9%,.,.,i,14.1µM*
O=C(O)c1ccc(CN2C(=O)CSC2=S)cc1,i,?,-15.3%,12.6µM*,i,17.8µM*
O=C(Nc1ccc(Cl)cc1)N1CCC(c2ccccc2)C1 (centres undefined),i,-1.9%,-1.6%,0.7%,i,11.2µM*!
O=C(CSc1nc2ccc([N+](=O)[O-])cc2s1)NCC1CCCO1 (centres undefined),i,20.0%,-1.8%,4.4%,i,15.0%
CN1N/C(=C\c2ccccc2)N=C2C(=O)N(C)C(=O)N=C21,.,.,.,-78.6%,.,.
Cc1ccccc1-c1nc2cc(N)ccc2o1,i,.,0.7%,9.1%,.,25.2%
CCCNC(=O)c1nnsc1S(=O)c1ccc(Cl)cc1 (centres undefined),i,13.7%,-1.6%,-76.4%,i,?
SMILES,Abeta rescue,ERG-DNA inh,Mito fusion yeast,aSyn rescue,FUS suppressor,TDP43 rescue
COc1ccc(/C=C2\NC(=S)N(CC3CCCO3)C2=O)c(OC)c1C (centres undefined),i,.,1.6%,-1.0%,i,12.6µM*
COc1ccccc1N1CCN(c2cc(C)nc3nncn23)CC1,i,2.4%,.,.,i,2.6%
Nc1ccc(-c2nc3ncccc3o2)c(Cl)c1,i,1.9%,0.1%,14.1µM*,i,-3.4%
N/C(Cc1ccc(Cl)cc1Cl)=N\OC(=O)c1ccccc1F,i,0.3%,-0.3%,-77.8%,i,-93.9%
CCCCOc1ccc(CNC(=O)CCCN2C(=O)CSc3c2c(C)nn3-c2ccccc2)cc1,i,-7.7%,.,.,?,28.2µM*
COc1cccc(OC)c1C(=O)NCCc1csc(-c2ccc(Cl)cc2)n1,i,2.7%,.,.,i,22.4µM*
Cc1cccc(/C(N)=N/OC(=O)c2ccncc2)c1,i,21.5%,0.9%,-10.2%,i,?
Cc1cc(F)ccc1NCc1ccccc1[N+](=O)[O-],i,-5.6%,14.7%,15.3%,i,26.7%
Cc1ccc(C2=Nc3ccccc3N(C(=O)c3ccccc3)C(C)C2)cc1 (centres undefined),i,8.5%,20µM*,-6.6%,.,24.8%
Cc1ccc(SCC(=O)OC(C)C(=O)N2CCc3ccccc32)cc1 (centres undefined),i,3.5%,15.7%,1.2%,i,-1.6%
COC(=O)[C@]12C[C@H](CC(=O)N3CCCC3)C(=O)N(CCc3ccc(OC)c(OC)c3)C1=C[C@H](C(C)(C)C)O[C@@H]2C,.,.,.,.,i,.
Cc1ccnc(NC(=O)c2cccc(S(=O)(=O)N3CCCc4ccccc43)c2)c1,i,4.8%,22.3%,9.4%,i,22.4µM*
CC1CCN(S(=O)(=O)c2ccc3c(c2)CCN3C(=O)Nc2cccc(Br)c2)CC1,i,0.2%,.,.,i,12.4%
Oc1cccc(-c2csc(C(O)(c3ccccc3)C(F)(F)F)n2)c1 (centres undefined),i,.,.,?,i,22.4µM*
O=C(Nc1ccc(F)cc1F)c1ccc2c(O)c(S(=O)(=O)c3ccc(Cl)cc3)c(=O)[nH]c2c1,i,-2.2%,.,.,i,3.2%
COc1ccccc1C(=O)Nc1nsc(-c2ccccc2)n1,i,-4.7%,1.6%,-5.5%,i,12.6µM*
Cc1ccc(N2CC(NC(=O)c3cccs3)CC2=O)cc1 (centres undefined),i,1.6%,.,.,i,18.8%
CC1(c2cc([N+](=O)[O-])cc([N+](=O)[O-])c2)CC(C)(C)N(C(=O)c2ccccc2)c2ccccc21 (centres undefined),i,2.2%,-5.1%,-15.4%,i,25.1µM*
COc1cccc(-c2cc3nc(Nc4ccc(OC)c(OC)c4)n(C)c(=O)c3s2)c1,i,.,.,-1.5%,i,0.0%

# Screening data from PubChem BioAssay.
